High-throughput results as filed in PubChem BioAssay.
Compounds with a hit are over-represented: about 2.4% of the library has one in this group of screens.
WRN helicase inh – qHTS for Inhibitors of WRN Helicase. WRN helicase unwinding, fluorescent forked duplex, kinetic. 0.46% of 360,000 active. AID 651768, 2012. Bifunctional 3'-5' exonuclease/ATP-dependent helicase WRN (Homo sapiens), Q14191. Potency, µM (doses to about 114 µM), without a hit: at the highest dose activity change, negative = inhibition, actives largely listed as inhibitors; also: % is scaled to controls: 0 for no effect and ±100 for the full control effect; nearly all actives have a fitted effect of over 55% in size
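Fluorescence dequenching readout, ex 525 nm/em 598 nm, kinetic mode: forked duplex DNA (100 nM final) with adjacent fluorophore and quencher unwound by WRN (20 nM final) with 2 mM ATP. Compound preincubation 15 min, room temperature.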
FEN1 inh – qHTS Assay for the Inhibitors of Human Flap endonuclease 1 (FEN1) | P39748 | 0.35% of 390,000 active | Potency, µM (top dose mostly 114 µM), for the others: at the top dose activity change, negative = inhibition, hits mostly inhibitors | Recombinant FEN1 flap cleavage, fluorescence, 15 min; also: % is scaled to controls: 0 for no effect and ±100 for the full control effect; nearly all actives have a fitted effect of over 65% in size
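With each library titrated from low to high concentration, compounds met 10 nM FEN1 for 15 min at room temperature before 50 nM substrate was added; readings at 0 and 15 min fed four-parameter Hill curve fits.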
POLI inh – qHTS for Inhibitors of Polymerase Iota; DNA polymerase iota (Homo sapiens), Q9UNA4; Potency, µM (doses to about 115 µM), inactives show at the top dose activity, negative = inhibition, actives largely listed as inhibitors; 1% of 390,000 active; Pol iota fluorescent replication assay, 10 min; AID 588590, 2011
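Pol iota at 10 nM preincubated 15 min with compounds at room temperature; reaction started with fluorescent substrate, 50 nM final. Fluorescence read kinetically at 0 and 10 min; buffer-only wells as negative control.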
POLH inh – qHTS for Inhibitors of Polymerase Eta; AID 588591, 2011; 1.2% of 390,000 active; Potency, µM (top dose mostly 114 µM), for the others: top-dose activity change, negative = inhibition, most hits filed as inhibitors; recombinant Pol eta, fluorescent DNA replication assay; also: % is scaled to controls: 0 for no effect and ±100 for the full control effect
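Fluorescent replication assay: 50 nM final substrate added after a 15 min room-temperature compound preincubation with 10 nM enzyme. Signal taken at 0 min and again at 10 min.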
Pol beta inh – qHTS Assay for Inhibitors of DNA Polymerase Beta | P06746 | Pol beta primer extension/strand displacement, fluorescence kinetic | Potency, µM (doses to about 114 µM), without a hit: at the top dose activity change, negative = inhibition, most hits filed as inhibitors | 1.3% of 340,000 active | AID 485314, 2010; also: % is scaled to controls: 0 for no effect and ±100 for the full control effect
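Enzyme-only controls used 10 nM Pol beta; buffer lacking enzyme served as negative control. Compound preincubated 15 min, then 50 nM substrate added; 0 and 10 min reads at room temperature.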
Pol kappa inh – qHTS for Inhibitors of Polymerase Kappa | DNA polymerase kappa (Homo sapiens), Q9UBT6 | purified Pol kappa, fluorescent DNA synthesis assay, 10 min | Potency, µM (series often up to 107 µM), for the others: at the top dose activity, negative = inhibition, hits mostly inhibitors | 0.53% of 400,000 active; also: % is scaled to controls: 0 for no effect and ±100 for the full control effect
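Kinetic fluorescence screen: compound preincubated 15 min RT with 10 nM enzyme; 50 nM substrate (final) initiates; reads at 0/10 min.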
Starred values were filed as active, the others as inactive; ? = inconclusive; / = not tested or not shown; [ ] = another dose, or the depositor's remark. Calls follow the shape of the dose curve; as a rule, active = well fitted curve in the direction sought with a large enough effect; inconclusive = small, poorly fitted or top-dose-only effect, or another doubt; inactive = no such curve, though single readings can be large; an effect the other way counts as inactive or inconclusive. Potency is read from the fitted curve at half-maximal effect.

SMILES | WRN helicase inh | FEN1 inh | POLI inh | POLH inh | Pol beta inh | Pol kappa inh
CCc1ccc(N2C(=O)CSC23C(=O)N(Cc2cccc(OC)c2)c2ccccc23)cc1 (centres undefined) | / | -9.3% | -13.5% | -0.4% | -0.4% | 5.1%
Cn1cccc1/C=C1\SC(=S)N(CC(=O)O)C1=O | -1.6% | -2.5% | 7.1% | -4.2% | 17.4% | -0.5%
CCOC(=O)C1CCN(C(=O)CCc2nnc3ccc(NCc4ccco4)nn23)CC1 | 1.1%[11.6 µM] | 4.8% | ? | 44.7µM* | 3.0% | -31.0%
O=C(Nc1cccc(Br)c1)c1cc(S(=O)(=O)N2CCCCC2)c[nH]1 | / | 7.7% | 1.0% | -10.6% | -21.2% | 2.8%[60.1 µM]
COc1ccc(OC)c(-n2c(C)nc3cc(C(=O)O)ccc32)c1 | -4.8%[57.1 µM] | -13.8% | -4.7% | 79.4µM* | 16.6% | -5.3%
Cc1ccc(NCC(O)Cn2cnc3c2c(=O)n(C)c(=O)n3C)cc1 (centres undefined) | -9.3% | 1.3% | 194.5% | 5.9% | 12.6µM* | -11.5%
Cc1ccccc1C(=O)Nc1ccc(C(=O)N/N=C/c2ccc(F)cc2)cc1 | -16.4% | -4.9% | -5.8% | 4.1% | 39.8µM* | -13.1%
C=C1C=C(C)n2ncc(C(=O)Nc3ccccc3C(=O)OC)c2N1 | / | 0.5% | 9.2% | / | / | -19.9%
N#C/C(=C\c1c[nH]c2ccccc12)C(=O)c1ccc(O)c(O)c1 | / | 3.36µM* | 7.94µM* | 1.41µM* | 3.77µM* | 5.97µM*
Cc1noc(C)c1C(=O)N1CCC[C@@]2(CCN(c3ncccn3)C2)C1 | / | / | / | / | / | -2.8%[60.1 µM]
CCN(CC)CCn1c2ccccc2c2cnc(N=CN(C)C)c(C#N)c21 | -7.7% | 35.5µM* | ? | ? | 20µM* | -33.0%
Cc1ccc(-c2ccc(/C=N/NC(=S)Nc3ccccc3)o2)cc1[N+](=O)[O-] | -11.0% | 1.1% | 31.8%[58.9 µM] | -1.0% | 17.8% | -8.8%
Cc1ccc2nc(/C(C#N)=C\c3ccc(N4CCOCC4)o3)[nH]c2c1 | 44.7µM* | ? | ? | ? | 35.5µM* | -20.1%
O=C(O)C1CSC(c2ccco2)N1 (centres undefined) | 14.1µM* | ? | ? | 10µM* | 8.91µM* | 17.8µM*
O=C(NCC1CCN(Cc2ccccc2Cl)CC1)c1cc2ccc3cccnc3c2[nH]1 | / | -18.9% | -0.7% | -6.2% | 29.2% | 3.5%
COCCn1c(SCC(=O)NC2CCCC2)nc2cccnc21 | 1.8% | 3.9% | 9.6% | -7.8% | -10.8% | 12.7%
Cc1ccc([N+](=O)[O-])cc1-c1ccc(/C=C(\C#N)c2[nH]nc(N)c2C#N)o1 | ? | ? | 56.2µM* | ? | 6.31µM* | ?
O=C1C(c2[nH]c3ccc(S(=O)(=O)O)cc3c2O)=Nc2ccc(S(=O)(=O)O)cc21 | / | ? | 25.1µM* | / | / | ?
Cc1cc(Cn2cnc3c(cnn3C(C)(C)C)c2=O)ccc1F | / | -12.4% | -4.5% | / | / | 1.4%
O=C(CCCN1C(=O)/C(=C\c2ccco2)SC1=S)Nc1ccc2ccccc2c1 | -0.4% | -3.8% | 214.6% | ? | 20µM* | -13.5%
Cc1ccc(Cl)cc1NC(=O)c1sc(-n2nc(C)c(Cc3ccc4c(c3)OCO4)c2C)nc1C | / | -3.1% | -7.0% | -17.3% | -2.0% | -1.9%
COc1cccc(Nc2nc3ccc(C)cc3nc2-n2nc(C)cc2C)c1 | / | 17.8% | 37.3% | -26.5% | 9.2% | -10.1%
CC(=O)N=c1sc2ccccc2n1C | 3.5% | 6.1% | 6.0% | 6.4% | 18.0% | -3.0%
CCc1ccccc1NC(=O)CSC1=C(C#N)C(c2ccc3c(c2)OCO3)C2=C(CCCC2=O)N1 (centres undefined) | -10.0% | 0.6% | -10.4% | -0.6% | 22.4µM* | -10.8%
Oc1cccc(/C=N/c2c(-c3ccco3)nc3ccccn23)c1 | -16.5%[57.1 µM] | -23.2% | 25.1µM* | -14.3% | 0.9% | -11.1%
O=[N+]([O-])c1ccc(N=Nc2c(Cl)cc(O)cc2Cl)cc1 | -13.8% | 2.3% | -12.9% | -19.7% | -4.4% | -9.7%
CCCCC1(C)OC(=O)C(=Cc2ccc(N(CC)CC)cc2)C(=O)O1 (centres undefined) | ? | -18.7% | ? | -14.2% | 6.1% | -20.7%
